Structures are written as SMILES. The whole screen tested about 360,000 compounds, of which about 660 (0.18%) were called active. Inconclusive results (about 2%) are left out. Calls come from the whole dose curve; as a rule, active = well fitted inhibition curve with a large enough effect; inconclusive = small, poorly fitted or top-dose-only effect; inactive = no such curve, though single readings can be large or run the other way. Shown is part of a subset that was picked to be rich in actives.
% is set by controls: 0 for no effect and ±100 for the full control effect; potency is the fitted concentration of half-maximal effect.

Chain of Rap guanine nucleotide exchange factor 4 (Homo sapiens) (Q8WZA2 whole entry, looked up): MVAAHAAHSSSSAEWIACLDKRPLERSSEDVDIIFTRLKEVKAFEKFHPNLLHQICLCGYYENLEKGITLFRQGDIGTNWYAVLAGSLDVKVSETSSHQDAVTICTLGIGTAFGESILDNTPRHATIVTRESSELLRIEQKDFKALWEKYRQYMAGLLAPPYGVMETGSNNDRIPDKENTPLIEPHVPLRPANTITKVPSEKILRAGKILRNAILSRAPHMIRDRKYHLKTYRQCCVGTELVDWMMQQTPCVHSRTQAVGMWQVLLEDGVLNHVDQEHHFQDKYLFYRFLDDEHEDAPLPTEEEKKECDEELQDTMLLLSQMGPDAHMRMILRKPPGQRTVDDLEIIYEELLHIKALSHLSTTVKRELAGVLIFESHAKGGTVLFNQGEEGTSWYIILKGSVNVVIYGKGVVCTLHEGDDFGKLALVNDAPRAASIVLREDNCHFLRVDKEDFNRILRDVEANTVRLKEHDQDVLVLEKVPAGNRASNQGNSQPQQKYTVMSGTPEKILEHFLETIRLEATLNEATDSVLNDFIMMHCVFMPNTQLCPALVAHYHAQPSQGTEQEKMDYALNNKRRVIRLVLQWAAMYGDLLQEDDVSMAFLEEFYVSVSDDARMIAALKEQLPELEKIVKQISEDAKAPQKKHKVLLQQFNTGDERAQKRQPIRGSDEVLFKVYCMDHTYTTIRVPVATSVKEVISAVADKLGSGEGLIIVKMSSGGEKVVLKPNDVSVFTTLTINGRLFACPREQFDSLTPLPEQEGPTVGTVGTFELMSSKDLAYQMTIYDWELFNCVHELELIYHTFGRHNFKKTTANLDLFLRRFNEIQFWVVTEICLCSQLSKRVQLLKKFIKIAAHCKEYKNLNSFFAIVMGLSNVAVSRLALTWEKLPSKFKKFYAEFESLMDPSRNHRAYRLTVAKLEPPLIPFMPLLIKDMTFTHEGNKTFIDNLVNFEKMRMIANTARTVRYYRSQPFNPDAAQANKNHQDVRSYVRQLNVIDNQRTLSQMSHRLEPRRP

This experiment concerns the target Rap guanine nucleotide exchange factor 4 (Homo sapiens) (UniProt Q8WZA2). Kind of experiment: qHTS for Antagonist of cAMP-regulated guanine nucleotide exchange factor 2 (EPAC2): primary screen. Note: nearly all actives have a fitted effect of over 45% in size. Particulars: EPAC2 GEF exchange of Rap1B-BODIPY-GDP, fluorescence; series mostly up to 114 µM; activity, negative = inhibition: at the top concentration. An excerpt:
In multi-cellular eukaryotic organisms, the effects of cAMP are transduced by two ubiquitously-expressed intracellular cAMP receptors, the classic protein kinase A/cAMP-dependent protein kinase (PKA/cAPK) and the more recently discovered exchange protein directly activated by cAMP/cAMP-regulated guanine nucleotide exchange factor (EPAC/cAMP-GEF). Both PKA and EPAC are ubiquitously expressed in all tissues, and an increase in intracellular cAMP levels will lead to the activation of both PKA and EPAC. Therefore, careful dissections of the individual role and relative contribution of EPAC and PKA within the overall cAMP signaling in various model systems are critical for further elucidating the mechanism of cAMP signaling. To date no EPAC-specific antagonists and agonist, as well as isoform-specific agonists have been reported, and developing EPAC-specific pharmacological probes to determine the physiological functions that EPAC play in the overall cAMP-mediated signaling remains a major challenge within the research field. Furthermore, identified regulators of EPAC may lead to new mechanism-based therapeutic strategies specifically targeting the EPAC / cAMP-signaling components as EPAC has been implicated to play important roles in major human pathological conditions such as diabetes, heart disease, and cancer.
This qHTS will be used to screen the Molecular Libraries Small Molecule Repository (MLSMR) as a concentration-titration series using the NCGC unique quantitative screening (qHTS) platform to find inhibitors for EPAC2. In addition, this assay will also be used as a counterscreen for the EPAC1 qHTS. This fluorescent based assay is developed and validated for EPAC2 that measures exchange using EPAC effector Rap1 complex with BODIPY-GDP, a GDP analog with a tethered fluorophores. Inhibitors are identified by monitoring the change in fluorescence signal as the exchanged free BODIPY-GDP has a reduced fluorescence compared to Rap1-bound BODIPY-GDP. Decrease in signal (inhibition) is the desired outcome for the EPAC2 antagonist while no activity in this assay is desired for the EPAC1 antagonist counterscreen.
NIH Chemical Genomics Center [NCGC]
NIH Molecular Libraries Probe Centers Network [MLPCN]
Assay Submitter (PI): Xiaodong Cheng, The University of Texas, Medical Branch
Briefly, three uL of reagents (100 nM EPAC2, 250 nM RAP1B-BODIPY-GDP, 50 uM GDP) were dispensed into a 1536-well Greiner black solid-bottom medium binding assay plate. Controls and test compounds (23 nL) were transferred to the plate via a Kalypsys pin tool equipped with a 1536-pin array. The plates were centrifuged at 1,000 rpm for 15 seconds followed by 5 minute incubation at room temperature. The assay plates were read at 5 minute intervals for 30 minutes in the ViewLux plate reader using 480nm excitation and 540nm emission filters. The results were normalized to the agonist positive control ATA and DMSO.
For orientation: In qHTS, concentration-response curves come from the screen itself.
In the case of `O=C(NC(c1ccc(Cl)cc1)P(=O)(Oc1ccccc1)Oc1ccccc1)OCc1ccccc1` (stereo not given), the “activity, negative = inhibition” value is 16.5% (inactive).

On to `CN(c1ccccc1)c1ccc([N+](=O)[O-])c2nonc12`, for which the “activity, negative = inhibition” value was -14.7% (inactive).

For the molecule `CCOP(=O)(OCC)C(Cc1ccccc1)N=C(c1ccccc1)c1ccccc1` (stereo not given), the Potency was 35.5 µM (active).

As for `CC(=O)N(C1=NCCCS1)c1ccccc1F`, the “activity, negative = inhibition” value was 9.69% (inactive).

Take `CCOP(=O)(OCC)C(NC(=O)c1ccc(OC)cc1)C(Cl)(Cl)Cl` (stereo not given): the “activity, negative = inhibition” value was 2.33% (inactive).

Take `CCOC(=O)[C@]12Cc3ccccc3[C@H]1N(C1CCCCC1)C(=O)c1cc(OC)ccc12`: the Potency is 3.16 µM (active).

With `COC(=O)C(c1ccccc1)N1CCCCCC1` (stereo not given), the “activity, negative = inhibition” value is 12.7% (inactive).

`Cc1ccc(-n2c(O)c(C=NCC3CCCO3)c(=O)[nH]c2=O)c(C)c1` (stereo not given): the “activity, negative = inhibition” value was -6.22% (inactive).

For `O=C(OCCN1CCOCC1)C1(c2ccccc2)CCCC1`, the “activity, negative = inhibition” value was -2.62% (inactive).

For the molecule `COC(=O)N1C(c2ccccc2)C1c1ccccc1` (stereo not given), the Potency is 31.6 µM (active).

`C[C@]12CC[C@H](O)C[C@H]1CC[C@@H]1C2CC[C@]2(C)[C@@H](C3=CC(=O)OC3)[C@@H](O)C[C@]12O` (stereo not given in full): the “activity, negative = inhibition” value is -0.19% (inactive).

With `CCCC[N+]1(C)C2CC(OC(=O)C(CO)c3ccccc3)CC1C1OC12` (stereo not given), the “activity, negative = inhibition” value is -8.66% (inactive).

As for `O=C(CN1CCCCC1)Nc1ccc(Br)cc1C(=O)c1ccccc1Cl`, the “activity, negative = inhibition” value is -0.013% (inactive).

As to `Oc1cc2c(cc1CN1CCN(c3ccccc3)CC1)OCO2`, the “activity, negative = inhibition” value is 1.4% (inactive).

Take `ClC(Cl)(Cl)c1ccccc1`: the “activity, negative = inhibition” value is -7.81% (inactive).

For `CC1=CC(=Cc2sc3ccccc3[n+]2C)C=C(C)O1`, the “activity, negative = inhibition” value was 3.92% (inactive).

With `Cn1c(O)c(C(=Nc2ccc(F)cc2)c2ccccc2)c(=O)n(C)c1=O`, the “activity, negative = inhibition” value is 13.4% (inactive).

As for `CCOP(=O)(OCC)C(NC(=O)c1ccc(C)cc1)C(Cl)(Cl)Cl` (stereo not given), the “activity, negative = inhibition” value was 8.74% (inactive).

As for `CC(c1ccccc1)(c1ccccc1)c1ccncc1`, the Potency was 35.5 µM (active).

On to `COC(=O)C1=C(c2cc3ccccc3s2)C[C@@H]2CC[C@H]1N2C(=O)NCc1cccc2ccccc12`, for which the “activity, negative = inhibition” value is -8.1% (inactive).

The values are drawn from PubChem BioAssay AID720708 (National Center for Advancing Translational Sciences (NCATS), 2013).
